Screening data from PubChem.
NPC1 prom act: activators of NPC1 promoter; Potency, µM (series often up to 9.22 µM), for inactives: at the top dose activation, actives largely listed as activators; actives 2.4% (n = 320,000); Huh7 NPC1 promoter luciferase reporter, 24 h; AID 485313; further: % of control where 0% means no effect; nearly all actives have a fitted effect of over 60% in size
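Luciferase expression driven by the NPC1 promoter was measured in stably transfected Huh7 cells after a 24 h compound incubation, using a luciferase reagent and a luminescence read.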
Luc counter: counter-screen: inhibitors of Kinase-Glo firefly luciferase. Q27757. Kinase-Glo luciferase, ATP luminescence, 8 min. Potency, µM (titrated, usually from 38.3 µM), without a hit: at the top dose activity change, negative = inhibition, usual class: inhibitors. actives 0.28% (n = 200,000). AID 1379; further: on the % scale 0 is the no-effect control and ±100 the full control effect; nearly all actives have a fitted effect of over 60% in size
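Compounds were added to a substrate mix at pH 7.2 (50 mM imidazole, 10 uM ATP, within the enzyme's linear range), followed by Kinase-Glo detection reagent; luminescence was measured after 8 minutes at ambient temperature.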
ELG1 genotoxic: inducers of genotoxicity in HEK293T ELG1-luciferase cells | actives 1.3% (n = 330,000) | AID 504466 | Potency, µM (titrated, usually from 46 µM), for the others: top-dose activity change, positive = activation, hits mostly activators | HEK293T ELG1-luciferase reporter, luminescence, 16 h; further: % of control where 0% means no effect; nearly all actives have a fitted effect of over 60% in size
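Genotoxicity was scored as increased ELG1-luciferase reporter signal, measured by ONE-Glo luminescence (30 min, room temperature). Compound or vehicle exposure of the HEK293T reporter cells lasted 16 hr at 37°C.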
Rab9 prom act: activates the Rab9 promoter | Huh7 Rab9 promoter-luciferase reporter, luminescence, 24 h | Potency, µM (highest dose often 9.22 µM), without a hit: at the highest dose activation, negative = inhibition, hits mostly activators | actives 2.8% (n = 320,000); further: % of control where 0% means no effect; nearly all actives have a fitted effect of over 60% in size
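Stable Rab9-luc Huh7, 1500 cells/well, 2 h settle; cmpd in DMSO, 24 h, 37 °C/5% CO2; luciferase reagent 10 min RT; luminescence.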
FLuc modulator: firefly luciferase modulation, counter-screen for miR-21 project; Potency, µM (top dose mostly 57.5 µM), for the others: at the highest dose activity change, negative = inhibition, actives largely listed as inhibitors; AID 588342; purified FLuc, Km substrates, luminescence inhibition; actives 6.9% (n = 360,000); P08659;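 further: plate controls were vehicle for no effect and reference inhibitor for full effect; nearly all actives have a fitted effect of over 55% in size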
Target sequence (P08659 whole entry, looked up): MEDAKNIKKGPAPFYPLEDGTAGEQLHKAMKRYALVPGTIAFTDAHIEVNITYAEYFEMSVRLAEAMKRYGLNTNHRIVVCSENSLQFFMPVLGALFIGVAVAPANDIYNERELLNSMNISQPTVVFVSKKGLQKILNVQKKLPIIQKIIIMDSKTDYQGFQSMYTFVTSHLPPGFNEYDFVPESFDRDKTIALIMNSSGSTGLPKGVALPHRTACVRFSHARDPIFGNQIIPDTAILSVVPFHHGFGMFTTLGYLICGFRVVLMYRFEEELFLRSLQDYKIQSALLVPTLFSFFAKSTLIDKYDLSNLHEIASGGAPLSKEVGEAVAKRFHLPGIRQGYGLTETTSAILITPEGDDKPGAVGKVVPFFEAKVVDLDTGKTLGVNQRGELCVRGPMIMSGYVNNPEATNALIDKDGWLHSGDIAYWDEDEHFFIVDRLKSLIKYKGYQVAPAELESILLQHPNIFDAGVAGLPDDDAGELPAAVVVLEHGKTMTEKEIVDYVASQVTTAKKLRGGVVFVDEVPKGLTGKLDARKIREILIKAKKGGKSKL
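Purified P. pyralis luciferase (10nM final) with 10uM D-luciferin and 10uM ATP (Km levels) in 50mM Tris acetate pH 7.5, 10mM Mg acetate, 0.01% Tween-20, 0.05% BSA; qHTS 6-point titration, ~60 µM downward; luminescence read.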
SMN2 splice up: enhancers of SMN2 splice variant expression; HEK293 SMN2-luciferase splicing reporter, luminescence, 30-36 h; Potency, µM (highest dose often 46.1 µM), for the others: top-dose activity change, positive = activation, most hits filed as activators; actives 2.8% (n = 210,000); further: % of control where 0% means no effect; nearly all actives have a fitted effect of over 55% in size
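qHTS luciferase splicing reporter: luminescence rises when SMN2 exon 7 is included in transfected HEK293 cells. Compound exposure lasted 30-36 h at 37C, with 4.5 mM final sodium butyrate as control, followed by a ONE-Glo read.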
Numbers without * were called inactive; [ ] = dose if it differs, or a comment. A selection: hits, their analogues and other compounds. The true share with any hit is near 7.5%. The call rests on the fitted dose curve; in most records, active means well fitted curve in the direction sought with a large enough effect; inconclusive means small, poorly fitted or top-dose-only effect, or another doubt; inactive means no such curve, though single readings can be large; an effect the other way counts as inactive or inconclusive. Potency means the concentration at half of the fitted maximal effect.

For CCOc1cccc(C(=O)N(Cc2ccc(CC)cc2)C2CCS(=O)(=O)C2)c1 (stereo unspecified) the results were FLuc modulator -2% and SMN2 splice up -6%.
`Cn1c(CSc2nc3ccccc3s2)nc2ccccc21` gave NPC1 prom act inconclusive, Luc counter -7%, ELG1 genotoxic 13µM*, Rab9 prom act inconclusive, FLuc modulator 11µM* and SMN2 splice up 16µM*.
COC(=O)c1sccc1N/N=C/c1cccc(Oc2ccccc2)c1 was read as NPC1 prom act 3.2µM*, Luc counter inconclusive, ELG1 genotoxic 2.3µM*, Rab9 prom act 2.2µM*, FLuc modulator 1.9µM* and SMN2 splice up inconclusive.
O=C(NCCc1cccs1)c1ccc(CS(=O)Cc2ccc(Cl)cc2)o1 (stereo unspecified) was read as NPC1 prom act -1%, ELG1 genotoxic 2%, Rab9 prom act 1% and FLuc modulator -1%.
C=CCn1c(SCC(=O)NCC2CCCO2)nc2sc(CC)cc2c1=O (stereo unspecified) was read as ELG1 genotoxic -2%.
For O=C(c1ccco1)N1CCN(C(c2ccccn2)c2nnnn2C2CCCC2)CC1 (stereo unspecified) the results were NPC1 prom act inconclusive, Luc counter -3%, ELG1 genotoxic inconclusive, Rab9 prom act inconclusive, FLuc modulator 15µM* and SMN2 splice up 13µM*.
Screening O=C(NCc1cccnc1)C12CC3CC(CC(Cl)(C3)C1)C2 returned NPC1 prom act 18%, ELG1 genotoxic inconclusive, Rab9 prom act 18% and FLuc modulator inconclusive.
`c1c2c(cc3sc(N4CCOCC4)nc13)OCO2` gave NPC1 prom act 2.8µM*, Luc counter 11µM*, ELG1 genotoxic inconclusive, Rab9 prom act 1.1µM*, FLuc modulator 6µM* and SMN2 splice up 11µM*.
Screening Cc1ccnc(NC(=O)/C=C/c2ccccc2Cl)c1 returned NPC1 prom act 0.71µM*, Luc counter -27%, ELG1 genotoxic inconclusive, Rab9 prom act 1.1µM*, FLuc modulator 0.6µM* and SMN2 splice up 1.3µM*.
Cc1cccc(C)c1OCc1cc(C(=O)NCc2ccc(Cl)s2)no1 was read as NPC1 prom act -6%, ELG1 genotoxic -2%, Rab9 prom act 0% and FLuc modulator -2%.
`COc1cc(C2CC(=O)Nc3c2c(=O)n(C)c(=O)n3C)cc(OC)c1OC` (stereo unspecified) gave FLuc modulator -3%.
Screening Cc1cccc(/C=C2\Oc3cc(OS(C)(=O)=O)ccc3C2=O)c1 returned NPC1 prom act 22%, Luc counter -1%, ELG1 genotoxic 9%, Rab9 prom act 16%, FLuc modulator 17µM* and SMN2 splice up -13%.
O=C(O)COc1ccc2c(-c3ccccc3)cc(=O)oc2c1 was read as NPC1 prom act 10%, Luc counter -1%, ELG1 genotoxic 10%, Rab9 prom act 16%, FLuc modulator 19µM* and SMN2 splice up inconclusive.
`CCN1CCCC1CNC(=O)c1ccc2c(c1)NC(=O)/C(=C\c1ccc(C)cc1)S2` (stereo unspecified) gave NPC1 prom act 0%, ELG1 genotoxic inconclusive, Rab9 prom act -2% and FLuc modulator 21µM*.
Screening O=C(Nc1ccc(N2CCOCC2)c(Cl)c1)c1ccc(-n2cnnc2)cc1 returned NPC1 prom act 0%, ELG1 genotoxic 7%, Rab9 prom act 2% and FLuc modulator -1%.
CCN1CCN(c2cc(C)c3cc(NC(=O)CCC(=O)N4CCN(c5ccccc5)CC4)ccc3n2)CC1 was read as NPC1 prom act -5%, ELG1 genotoxic -3%, Rab9 prom act 2% and FLuc modulator inconclusive.
